This note sets out measurements from the antibiotic and cytotoxicity screens of Wong et al. (2023).

The whole screen tested about 39,000 compounds, of which about 500 (1.3%) were called active. This is one part of a sample in which actives are shown more often than they occur.

The subject of the assay is S. aureus RN4220. The experiment in a line: growth inhibition call (relative growth <= 0.2). The conditions noted are these: 50 µM.
`CC(C)=CCc1c2c(c3occ(-c4ccc(O)cc4)c(=O)c3c1O)C=CC(C)(C)O2`: the growth inhibition call was “inactive”. Take `O=C(C[C@H]1C[C@@H]2c3cc(NC(=O)Nc4ccc(C(F)(F)F)cc4)ccc3O[C@@H]2[C@H](CO)O1)NCCc1ccccc1`: the growth inhibition call is “inactive”. In the case of `C[C@H]1CCCCO[C@H](CN(C)C(=O)CCCN(C)C)[C@@H](C)CN([C@@H](C)CO)C(=O)c2cc(NC(=O)Nc3ccc(C(F)(F)F)cc3)ccc2O1` it was “inactive”; in that of `Cc1ccc(S(=O)(=O)Nc2ccc3c(c2)CC(=O)N([C@@H](C)CO)C[C@@H](C)[C@@H](CN(C)CC2CC2)O3)cc1`, “inactive”; in that of `O=C(C[C@H]1CC[C@H]2[C@@H](COC[C@H](O)CN2C(=O)Nc2ccc(C(F)(F)F)cc2)O1)NCc1ccncn1`, “inactive”. `CN(C)C(=O)C[C@H]1C=C[C@@H](NC(=O)C2CC2)[C@H](CO)O1`: the growth inhibition call was “inactive”. For `CC(=O)Nc1ncc([N+](=O)[O-])s1`, the growth inhibition call was “inactive”. Consider `O=c1[nH]c(=O)n(C2CC(O)C(CO)O2)cc1I` (configuration not stated), for which the growth inhibition call is “inactive”. For `C[C@@H]1CCCCO[C@H](CN(C)C(=O)Nc2cccc3ccccc23)[C@H](C)CN([C@@H](C)CO)C(=O)c2cc(NS(=O)(=O)c3ccc(Cl)cc3)ccc2O1` the value was “inactive”; for `CCCC#Cc1ccc2c(c1)O[C@@H](CN(C)C(=O)c1cnccn1)[C@@H](C)CN([C@@H](C)CO)S2(=O)=O`, “inactive”. Consider `CCC1OC(=O)C(C)C(OC2CC(C)(OC)C(O)C(C)O2)C(C)C(OC2OC(C)CC(N(C)C)C2O)C(C)(O)CC(C)CN(C)C(C)C(O)C1(C)O` (configuration not stated), for which the growth inhibition call was “active”. In the case of `CCCNC(=O)N1C[C@@H](O)COC[C@H]2O[C@H](CC(=O)NCCCN3CCOCC3)CC[C@@H]21` it was “inactive”; in that of `NCC1CCC(N)C(OC2C(N)CC(N)C(OC3OC(CO)C(O)C(N)C3O)C2O)O1` (configuration not stated), “inactive”; in that of `C[C@@H]1CCCCO[C@@H](CN(C)S(=O)(=O)c2ccc(F)cc2)[C@@H](C)CN([C@@H](C)CO)C(=O)c2cc(NC(=O)Cc3ccccc3)ccc2O1`, “inactive”. `Brc1ccc2nc(N3CCCN(Cc4ccccc4)CC3)nc(NC3CCN(Cc4ccccc4)CC3)c2c1`: the growth inhibition call is “active”. For `CCCN(CCC)[NH2+][O-]` the value was “inactive”; for `CC(C)CC#Cc1ccc2c(c1)O[C@H](CN(C)S(=O)(=O)c1ccc(F)cc1)[C@H](C)CN([C@H](C)CO)S2(=O)=O`, “inactive”; for `C[C@@H]1CN([C@H](C)CO)C(=O)Cc2cc(NS(=O)(=O)c3ccc(Cl)cc3)ccc2O[C@@H]1CN(C)S(C)(=O)=O`, “inactive”. For the compound `CC(C)NC(=O)N(C)C[C@@H]1Oc2ccc(NS(=O)(=O)c3cccs3)cc2CC(=O)N([C@@H](C)CO)C[C@@H]1C`, the growth inhibition call was “inactive”. In the case of `CCC(=O)O[C@H]1[C@H](O[C@@H]2[C@@H](C)[C@H](O[C@H]3C[C@@](C)(OC)[C@@H](O)[C@H](C)O3)[C@@H](C)C(=O)O[C@H](CC)[C@@](C)(O)[C@H](O)[C@@H](C)C(=O)[C@H](C)C[C@@]2(C)O)O[C@H](C)C[C@@H]1N(C)C` it was “inactive”. `O=c1cc(-c2ccccc2)oc2cc(O)ccc12`: the growth inhibition call is “inactive”. On to `C=CCOC(=O)[C@H]1[C@@H]2C(=O)O[C@@H](c3ccccc3)[C@@H](c3ccccc3)N2[C@@H](c2ccc(OCCOC(=O)[C@@H]3C[C@@H]4C(=O)N[C@@H](CC(C)C)C(=O)N4[C@@H]3c3ccc(O)cc3)cc2)[C@]12C(=O)Nc1ccccc12`, for which the growth inhibition call was “inactive”. In the case of `COc1ccc2c3c([nH]c2c1)[C@@H](CO)N(C[C@]13CCN(CC1)C(=O)NC(C)C)C(=O)CN1CCOCC1` it was “inactive”; in that of `CC(C)NC(=O)[C@@H](C)n1ncn2cccc2c1=O`, “inactive”. For `O=C(C[C@H]1CC[C@H]2[C@@H](COC[C@H](O)CN2C(=O)Nc2cc(Cl)cc(Cl)c2)O1)N1CCOCC1`, the growth inhibition call was “inactive”.

Regarding `COc1ccc(CC(N)C(=O)NC2C(CO)OC(n3cnc4c(N(C)C)ncnc43)C2O)cc1.Cl.Cl` (configuration not stated), the growth inhibition call was “inactive”. As for `CC(C)NC(=O)N(C)C[C@H]1OCCCC[C@H](C)Oc2ccc(NC(=O)Nc3ccccc3)cc2C(=O)N([C@@H](C)CO)C[C@H]1C`, the growth inhibition call is “inactive”. For `Cc1csc2c(Cl)ncnc12` the value was “inactive”.

On to `OC[C@@H]1CCCN1`, for which the growth inhibition call was “inactive”.

As for `COc1ccc2c3c([nH]c2c1)[C@@H](CO)N(C[C@]13CCN(CC1)Cc1ccc(cc1)F)C(=O)Nc1ccc(cc1)F`, the growth inhibition call is “active”. In the case of `Cc1ccc(CNc2ccc3c(c2)ncn3C2CCCCC2)cc1` it was “active”; in that of `CN(C)c1cc(NC(=O)CNC(C)(C)C)c(O)c2c1C[C@H]1C[C@H]3[C@H](N(C)C)C(=O)[C@@H](C(N)=O)C(=O)[C@@]3(O)C(=O)[C@H]1C2=O`, “inactive”.

With `C1CCC(C(CC2CCCCN2)C2CCCCC2)CC1.O=C(O)C=CC(=O)O` (configuration not stated), the growth inhibition call was “active”. Consider `COc1ccc(NC(=O)N(C)C[C@@H]2OCCCC[C@H](C)Oc3ccc(NC(=O)c4ccccc4)cc3C(=O)N([C@@H](C)CO)C[C@@H]2C)cc1`, for which the growth inhibition call was “inactive”. Consider `COc1ccc(S(=O)(=O)Nc2ccc3c(c2)C(=O)N([C@H](C)CO)C[C@H](C)[C@H](CN(C)C(=O)Nc2c(C)noc2C)O3)cc1`, for which the growth inhibition call is “inactive”. For `C[C@@H]1CN([C@@H](C)CO)C(=O)c2cc(NC(=O)Nc3ccc(C(F)(F)F)cc3)ccc2O[C@@H]1CN(C)Cc1ccc2c(c1)OCO2` the value was “inactive”; for `CN1C(=O)c2cc(NS(C)(=O)=O)ccc2OC[C@H]2O[C@@H](CC(=O)N3CCOCC3)CC[C@H]21`, “inactive”; for `CO[C@H]1/C=C\O[C@@]2(C)Oc3c(C)c(O)c4c(c3C2=O)[C@]2(C=C(NC(=O)/C(C)=C\C=C/[C@@H](C)[C@@H](O)[C@@H](C)[C@@H](O)[C@@H](C)[C@@H](OC(C)=O)[C@@H]1C)C4=O)OCC(=O)O2`, “active”.

Turning to `C[C@@H]1CN([C@@H](C)CO)C(=O)c2cccc(NC(=O)Nc3ccccc3)c2O[C@@H]1CN(C)C(=O)Nc1ccc(C(F)(F)F)cc1`, the growth inhibition call is “inactive”. In the case of `C[C@@H]1CN([C@H](C)CO)C(=O)CCCn2nncc2CO[C@H]1CN(C)C(=O)Nc1ccc(C(C)(C)C)cc1` it was “inactive”; in that of `O=C(C[C@@H]1CC[C@H]2[C@@H](COC[C@H](O)CN2C(=O)Nc2cccc(Cl)c2)O1)NCc1ccccc1F`, “active”; in that of `C[C@@H]1CCCCO[C@@H](CN(C)C(=O)Nc2ccc(C(F)(F)F)cc2)[C@H](C)CN([C@@H](C)CO)C(=O)c2cc(NC(=O)c3ccncc3)ccc2O1`, “inactive”.
